Screens deposited in PubChem by several laboratories.
In the library only some 4.9% were active in any assay of this set; here they are far more common.
tim23-1 inh: growth inhibitors of tim23-1 mutant yeast; inhibition, % at 20 µM; S. cerevisiae tim23-1 growth, BacTiter-Glo luminescence, 24 h; actives 1.3% (n = 330,000);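 active = growth inhibition of the mutant yeast at or above 50%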;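 also: temperature-sensitive mutant grown at 25 °C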
NALP3 yeast inh: inhibitors of NALP3 inflammasome in yeast; Yeast reconstituted NLRP3/ASC/caspase-1, beta-gal luminescence, 24 h; inhibition, % at 10 µM; actives 0.39% (n = 330,000); AID 2825;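 active = inhibition of 50% or more; inactive = inhibition below 50%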
NALP1 yeast inh: NALP1 inhibition; S. cerevisiae NALP1/ASC/caspase-1 growth, X-gal OD620, 72 h; inhibition, % at 10 µM; actives 0.61% (n = 280,000); AID 2071; in the data active = inhibition mostly above about 24%, no sharp cut-off; inactive = mostly below about 32%
TIM10 inh: inhibits growth of TIM10 yeast strain. S. cerevisiae TIM10 strain growth, BacTiter-Glo luminescence, 24 h. inhibition, % at 10 µM. actives 1.4% (n = 330,000). AID 463195;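 active = inhibition of 40% or more at the single tested concentration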;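 also: wild-type TIM10 isogenic control strain grown at permissive 25 °C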
tim10-1 inh: inhibits growth of tim10-1 mutant yeast. S. cerevisiae tim10-1 ts strain growth, BacTiter-Glo, 24 h. AID 463190. inhibition, % at 20 µM. actives 2.2% (n = 330,000);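 active = inhibition of at least 40%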;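 also: mutant grown at 25 °C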
SKKanGAS inh: blocks kanamycin growth of S. pyogenes SKKanGAS strain; BacTiter-Glo, 6 h; inhibition, % at 7.5 µM; actives 1.3% (n = 300,000); AID 1662;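 active = mean replicate score, as percent of positive control median, at least 50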;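 also: strain carries kanamycin resistance gene driven by streptokinase promoter and grows in 40 µg/ml kanamycin; loss of luminescence reflects streptokinase promoter inhibition or plain growth inhibition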
tim10-1 conf: tim10-1 yeast growth inhibition, confirmed | shares compounds with tim10-1 inh | S. cerevisiae tim10-1 ts strain growth, BacTiter-Glo, 24 h | inhibition, % at 20 µM | actives 56% (n = 7,400);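 active = inhibition of yeast growth at or above a set limit in either of two repeat tests at 20 µM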;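 also: tim10-1 mutant grown at permissive 25 °C to find synthetic lethal compounds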
TIM10 conf: confirmation of TIM10 yeast growth inhibitors; shares compounds with TIM10 inh; S. cerevisiae tim10 strain growth, BacTiter-Glo luminescence, 24 h; inhibition, % at 10 µM; actives 63% (n = 4,600); AID 463215;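 active = inhibition of yeast growth at or above a set limit in either of two replicates at 10 µM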; also: this counterscreen used the strain with wild-type TIM10
Of the large screens only hits and unclear results are named; the others gave an inactive call (follow-up assays come after a bar, where shown).

CCOc1cc(C)cc2oc(=O)cc(-c3ccccc3)c12	none
C[C@@H]1COC(=O)[C@@H](CC(=O)OC(C)(C)C)C/C=C\C[C@@H](CC(=O)N[C@H](CO)Cc2ccccc2)C(=O)N1	none (no result: NALP1 yeast inh, SKKanGAS inh)
CCCCCc1ccc(OCCC[n+]2ccccc2)c(CCCCC)c1	none
N#C/C(=C\C1CC=CCC1)c1nc2ccccc2[nH]1 (stereo not given)	none
Cc1ccc(C)c(-n2c(C)cc(/C=N/NC(=O)c3c(C)nc4cc(C)ccn34)c2C)c1	TIM10 inh 41.8, tim10-1 inh 53.4 | tim10-1 conf inactive | TIM10 conf inactive
O=[N+]([O-])c1ccccc1C1Nc2cccc3cccc(c23)N1	TIM10 inh 57.0, tim10-1 inh 85.0 | tim10-1 conf 76.2 | TIM10 conf 68.5
CC1CCN(c2nc3nonc3nc2Nc2ccc(F)cc2)CC1	TIM10 inh 44.7, tim10-1 inh 41.3 | tim10-1 conf 43.8 | TIM10 conf inactive
Cc1ccc(NC(=S)NCCc2c[nH]c3ccccc23)cc1	none
CC(=O)c1ccc(NC(=O)C(C)O/N=C(\N)c2ccccc2)cc1 (stereo not given)	none (no result: NALP1 yeast inh, SKKanGAS inh)
O=C(O)CN1C(=O)/C(=C\c2cn(-c3ccccc3)nc2-c2ccccc2)SC1=S	none
O=C(Nc1cccc(S(=O)(=O)N2CCCCCC2)c1)c1ccc(Cl)nc1	none (no result: NALP1 yeast inh, SKKanGAS inh)
Cc1ccc(C(=O)O/N=C2\CCSc3ccc(C)cc32)cc1	tim10-1 inh 40 (no result: NALP1 yeast inh) | tim10-1 conf 33
CNC(=O)C12CCC(C)(c3nc4cc(C)c(C)cc4nc31)C2(C)C (stereo not given)	none
COc1ccc(-c2noc(CN(C)Cc3ccccc3)n2)c(OC)c1OC	none
Oc1ccc(C(=S)N2CCN(c3cccc(Cl)c3)CC2)cc1	TIM10 inh 54.1, tim10-1 inh 40.9 (no result: SKKanGAS inh) | tim10-1 conf 52.8 | TIM10 conf 48.0
S=C(NCCCc1ccccc1)Nc1ccccc1Cl	TIM10 inh 52.3, tim10-1 inh 49.4 (no result: NALP1 yeast inh) | tim10-1 conf 38.2 | TIM10 conf 40.7
CCCCCC(=O)NC(=S)Nc1ccccc1C(=O)OC	TIM10 inh 43.1, tim10-1 inh 40.0 | tim10-1 conf inactive | TIM10 conf 34.1
COc1ccc(Nc2ccc(N3C(=O)CCCC3=O)cc2[N+](=O)[O-])c(OC)c1	none
Cc1cc(C(=O)CN2C(=O)C(=O)N(Cc3ccco3)C2=O)c(C)n1CCc1ccc(F)cc1	none (no result: NALP1 yeast inh, SKKanGAS inh)
CCCCCC(=O)NC(=S)Nc1cccc(C(C)=O)c1	TIM10 inh 42.9 | tim10-1 conf inactive | TIM10 conf inactive
CCOC(=O)/C(=C/c1ccc(Cl)cc1)NC(=O)c1ccco1	tim10-1 inh 40.5 | tim10-1 conf inactive
COc1ccc(NC(=O)CSc2ccc3nnc(-c4ccccn4)n3n2)c(OC)c1	SKKanGAS inh inconclusive
O=C(c1ccccc1Nc1ccc(SC(F)F)cc1)N1CCCCCC1	TIM10 inh 51.1, tim10-1 inh 43.9 | tim10-1 conf 33.6 | TIM10 conf 33.4
Cc1ccc(O)c(C(=O)/C=C/c2ccc3c(c2)OCCO3)c1	TIM10 inh 58.7, tim10-1 inh 55.4 | tim10-1 conf 54.5 | TIM10 conf 50.5
Cc1ccc(NC(=S)NCc2ccccc2)c(C)c1	none
CCOC(=O)C1Nc2c(F)cc(C)cc2C2c3ccccc3CC12 (stereo not given)	TIM10 inh 46.4, tim10-1 inh 48.8 (no result: NALP1 yeast inh) | tim10-1 conf 55.3 | TIM10 conf 58.8
CCOc1cc(C2Nc3cccc4cccc(c34)N2)ccc1O	tim10-1 inh 51 | tim10-1 conf inactive
COC(=O)C1CCN(C(=O)c2ccc3nccnc3c2)CC1	none
O=C(COC(=O)COc1ccccc1F)Nc1ccc2c(c1)OCO2	none (no result: NALP1 yeast inh, SKKanGAS inh)
COc1cc(/C=C(\C#N)c2nc3ccccc3[nH]2)cc(OC)c1O	none (no result: tim23-1 inh, NALP3 yeast inh, TIM10 inh, tim10-1 inh)
COc1ccc(C2=NN(C(=O)CSc3nc(=O)n4cccc(C)c4n3)C(c3ccc(C)cc3)C2)cc1 (stereo not given)	none (no result: NALP1 yeast inh)
